# This is a sample that favours compounds with a hit; in the whole collection about 6.6% have one here.
# FBA Mtb inh: inhibitors of M. tuberculosis fructose-bisphosphate aldolase; P9WQA3; 360,000 compounds, 2.3% hits; inhibition, % at 1 µM; purified M. tuberculosis FBA, fluorescence read-out; AID 588726; in the data active = inhibition above about 27%
# Target sequence (P9WQA3 whole entry, looked up): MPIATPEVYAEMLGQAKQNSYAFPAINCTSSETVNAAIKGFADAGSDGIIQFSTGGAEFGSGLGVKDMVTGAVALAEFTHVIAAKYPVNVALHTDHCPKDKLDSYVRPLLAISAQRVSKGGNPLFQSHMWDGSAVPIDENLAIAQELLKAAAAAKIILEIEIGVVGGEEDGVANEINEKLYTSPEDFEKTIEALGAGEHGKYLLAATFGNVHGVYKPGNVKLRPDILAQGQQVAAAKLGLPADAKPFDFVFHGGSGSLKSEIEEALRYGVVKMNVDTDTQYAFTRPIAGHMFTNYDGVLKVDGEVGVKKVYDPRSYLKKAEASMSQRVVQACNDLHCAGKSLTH
# Autofluor counter: compound fluorescence in toxin protease inhibitor counterscreen | 360,000 compounds, 3.1% hits | compound autofluorescence counterscreen, microsphere flow cytometry; stronger effect = higher value | fluorescence intensity (concentration not given with the values); in the data active = fluorescence intensity above about 16000; inconclusive = no clear call, values can overlap the other calls
# BoNT F protease: inhibitors of Botulinum neurotoxin F light chain protease | Multiplex microsphere protease cleavage assay, flow cytometry | inhibition, % at 10 µM | 360,000 compounds, 0.22% hits | AID 588497; in the data active = inhibition above about 35%, passing the limit was not always enough; inconclusive = no clear call, values can overlap the other calls
# Anthrax LF inh2: anthrax lethal factor protease inhibition. multiplex microsphere protease cleavage assay, LF. inhibition, % at 10 µM. 360,000 compounds, 0.12% hits. AID 588501
# BoNT A protease: blocks Botulinum neurotoxin A light chain protease. multiplex microsphere protease substrate cleavage, flow cytometry. inhibition, % at 10 µM. 360,000 compounds, 0.17% hits
# GDH-TPI counter-1: GDH-TPI coupled enzyme inhibition counter-screen | AID 588335 | 360,000 compounds, 1.2% hits | GDH-TPI coupled enzyme counterscreen, NADH absorbance | inhibition, % at 4.8 µM; in the data active = inhibition above about 30%
# Mtb FBA inh conf: confirmation of M. tuberculosis fructose-bisphosphate aldolase inhibitors. purified M. tuberculosis FBA, fluorescence read-out. 5,600 compounds, 78% hits. shares compounds with FBA Mtb inh. inhibition, % at 1 µM; in the data active = inhibition above about 27%
# GDH-TPI counter-2: GDH-TPI inhibition counter-screen for FBA inhibitors; GDH-TPI coupled enzyme counterscreen, fluorescence; inhibition, % at 1 µM; shares compounds with FBA Mtb inh; 5,600 compounds, 81% hits; in the data active = inhibition above about 10%
# Hits are given with their value; – = inactive; ? = inconclusive; · = no result given; + = active, no number. Cut-off read from the data, not from the text of the source, unless noted: active = inhibition above about 30%; inconclusive = no clear call, values can overlap the other calls; inactive = below that.
SMILES,FBA Mtb inh,Autofluor counter,BoNT F protease,Anthrax LF inh2,BoNT A protease,GDH-TPI counter-1,Mtb FBA inh conf,GDH-TPI counter-2
CNc1nc(Oc2cccc(F)c2)c2sccc2n1,–,–,–,–,–,–,·,·
NC(=O)c1ccc2c(=O)n3c(-c4cc(Cl)c(N)c(Cl)c4)csc3nc2c1,–,–,–,–,–,–,·,·
N#C/C(=C/c1cccc(C(F)(F)F)c1)c1nc(CCN2C(=O)c3ccccc3C2=O)cs1,–,–,–,–,–,–,·,·
C=CCn1c(C)cc(C(=O)Cn2c(C(C)O)nc3ccccc32)c1C (centres undefined),73.6,–,–,–,–,–,155.8,118.8
Cc1cnc(N)c2c(=O)oc3ccccc3c12,60.5,–,–,–,–,–,+,+
Cc1nnc(NC(=O)COc2ccc3c(C)cc(=O)oc3c2)s1,40.2,–,–,–,–,–,191.6,144.4
Cc1cc(C)nc(OC(=O)c2c(Cl)cc(Cl)cc2Cl)n1,–,–,–,–,–,–,·,·
CN(C)S(=O)(=O)N1CCCC(C(=O)c2ccc(C(F)(F)F)cc2)C1 (centres undefined),–,–,–,–,–,–,·,·
C=C(C)CNC(=S)N/N=C/c1ccc(N2CCOCC2)cc1,53,–,–,–,–,42,53,52
COc1ccc(OC)c(-c2nnc(-c3ccc(C)o3)o2)c1,103,–,–,–,–,–,101,84
CC1CC(C)CN(C(=O)c2ccc3c(=O)n(Cc4ccc5c(c4)OCO5)c(=S)[nH]c3c2)C1 (centres undefined),–,?,–,–,–,–,·,·
COc1ccc2c(c1)sc1nc(=O)ccn12,49,–,–,–,–,–,117,106
S=c1[nH]cc(-c2ccccc2)[nH]1,53,–,–,–,–,–,60,60
Cc1cccc(CC2S/C(=N/N=C/c3ccco3)NC2=O)c1 (centres undefined),–,–,–,–,–,–,·,·
CCCCNc1c(-c2ccc(Sc3ccc(OC)cc3)cc2)nc2cc(C)ccn12,53,–,–,–,–,–,54,60
O=C(O)C1CSC(c2ccc(O)c([N+](=O)[O-])c2)N1 (centres undefined),–,–,–,–,–,–,·,·
O=C(NC1CCCCC1)c1cccc2c1C(=O)c1ccc(N3CCCC3)cc1S2(=O)=O,–,–,–,–,–,–,·,·
Cc1cccc(NC(=O)N2CCN(Cc3ccccc3)CC2)c1,–,–,–,–,–,–,·,·
Cc1cccn2c(=O)c3cc(C(=O)NCCCOC(C)C)sc3nc12,103,–,–,–,–,–,–,–
CCc1cc2c(=O)c(-c3cscn3)coc2c(CN(C)C)c1O,41,–,–,–,–,–,161,125
CCCn1c(/C=C/c2cc[n+](C)cc2)nc2ccccc21,–,–,?,–,–,–,·,·
c1ccc(-c2cnc(-c3cccnc3)o2)cc1,93,–,–,–,–,–,192,155
O=c1nc2ccccn2c2ccc(S(=O)(=O)N3CCCCC3)cc12,99,–,–,–,–,–,111,85
Cn1c(N)nc2ccccc2c1=O,28,–,?,–,–,–,34,22
CC(=O)OC1CCC2(C)C(CCC3C2CC(=O)C2(C)C3CC(C3CCCC3=O)C2C(C)=O)C1 (centres undefined),–,–,–,–,–,–,·,·
SMILES,FBA Mtb inh,Autofluor counter,BoNT F protease,Anthrax LF inh2,BoNT A protease,GDH-TPI counter-1,Mtb FBA inh conf,GDH-TPI counter-2
COc1ccccc1C(=O)Nc1ccnn1C1CCN(C(=O)c2ccoc2C)CC1,–,–,–,–,–,–,·,·
O=C(CN1CCCCC1)N1CCCc2ccccc21,–,–,–,–,–,–,·,·
N#Cc1c2ccccc2nc2ccccc12,28,–,–,–,–,–,182,117
CN(C)S(=O)(=O)c1cccc(NC(=O)c2cc3c(=O)n4ccccc4nc3s2)c1,–,–,–,–,–,–,·,·
COc1ccc(CCN(C)C(=O)c2cc(=O)c3ccccc3o2)cc1OC,50.2,–,–,–,–,–,–,–
O=C(CCNS(=O)(=O)c1ccccc1)N1CCN(C(c2ccccc2)c2ccccc2)CC1,–,–,–,–,–,–,·,·
CCSC1(SCC)N=C(N)C2(C#N)C(c3ccccc3)NC(C)=C(C)C12C#N (centres undefined),–,–,–,–,–,–,·,·
CCC(Sc1nc2cc3c(cc2c(=O)n1Cc1ccco1)OCO3)C(=O)NCCOC (centres undefined),–,–,–,–,–,–,·,·
Cc1ccc(-c2nc(C#N)c(N3CCC(C)CC3)o2)cc1,67,–,–,–,–,–,61,58
O=c1[nH]c2cc3c(cc2cc1C(c1nnnn1C1CCCC1)N1CCSCC1)OCCO3 (centres undefined),30.6,–,–,–,–,–,143.8,91.3
CC(CN1CCN(C)CC1)OC(=O)c1ccc(Cl)cc1 (centres undefined),–,–,–,–,–,–,·,·
O=C(COc1ccccc1)Nc1ccc(-c2ccc(N3CCOCC3)nn2)cc1,–,–,–,–,–,–,·,·
COc1ccc(Nc2c3ccccc3nc3ccccc23)cc1,–,–,–,–,–,–,·,·
O=c1ccc(-c2ccc(S(=O)(=O)Nc3ccc(F)cc3)s2)n[nH]1,–,–,–,–,–,–,·,·
Cn1c(CO)nc2cc(N)ccc21,–,–,–,–,–,–,·,·
CC(C)C1OC2(C)OC(=N)C1(C#N)C(C#N)(C#N)C2c1ccccc1 (centres undefined),50,–,–,–,–,–,94,82
COc1ccc(-c2nc3ccc(C)cn3c2Cc2ccsc2)cc1OC,52.4,–,–,–,–,·,116.2,72.7
O=C1c2ccccc2NC(c2cccc(O)c2)N1c1ccccc1 (centres undefined),42,–,–,–,–,–,129,107
CCOc1c2ccoc2nc2c(OC)c(OC)ccc12,67,–,–,–,–,–,+,175

# Source: PubChem BioAssay
